# In PubChem BioAssay (Tox21):
# Values without a mark were called inactive. Records with an inconclusive call do not appear. A call without a number means that no potency is given here. Active and inactive are the calls of the source. Unless noted, calls follow the shape of the dose curve; as a rule, active = well fitted curve in the direction sought with a large enough effect in the repeat runs; inconclusive = weak or mixed curves; inactive = no such curve, though single readings can be large; an effect the other way counts as inactive or inconclusive.
# Columns and labels:
# [1] = A CellTox Green Cytotoxicity Assay to monitor cytotoxicity in HEK293 cells - 32 hour (AID 1224881); also: nearly all actives have a fitted effect of over 40% in size
# Outline: (§1)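 HEK293 cells premixed with CellTox Green dye were seeded at 600 cells/well and left 5 h at 37 C/5% CO2 before pin transfer of 23 nL compound in DMSO. Fluorescence from dye bound to dead-cell DNA was read during 40 h treatment.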
# [2] = A CellTox Green Cytotoxicity Assay to monitor cytotoxicity in HepG2 cells - 0 hour (AID 1224882); also: nearly all actives have a fitted effect of over 35% in size
# Outline: (§2)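 HepG2 cells were seeded together with the CellTox Green dye at 600 cells/well, left 5 h at 37 C/5% CO2, then given compounds in DMSO. Fluorescence from dye bound to dead-cell DNA was read repeatedly over 40 h of treatment at 37 C.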
# [3] = A CellTox Green Cytotoxicity Assay to monitor cytotoxicity in HepG2 cells - 32 hour (AID 1224883); also: nearly all actives have a fitted effect of over 50% in size; also: potency is read from the fitted curve at half-maximal effect
# Outline: as §2
# [4] = A CellTox Green Cytotoxicity Assay to monitor cytotoxicity in HEK293 cells - 8 hour (AID 1224884); also: nearly all actives have a fitted effect of over 35% in size
# Outline: as §1
# [5] = qHTS RealTime-Glo MT Cell Viability Assay in HepG2 cells - 16 hour (AID 1224885); also: nearly all actives have a fitted effect of over 50% in size
# Outline: (§3)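 Tox21 10K library screened in qHTS format on HepG2 cells carrying RealTime-Glo reagents. Compounds were added after a 5 h preincubation, and the luminescent signal from continuous culture was measured repeatedly during 40 h treatment.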
# [6] = qHTS RealTime-Glo MT Cell Viability Assay in HEK293 cells - 24 hour (AID 1224886); also: top concentration of the series differs between compounds; nearly all actives have a fitted effect of over 50% in size
# Outline: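 Luminescence generated by NanoLuc from substrate produced by living HEK293 cells served as the viability signal. Each value reflects the reading at its stated time point during continuous 40 h compound exposure at 37 C.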
# [7] = qHTS RealTime-Glo MT Cell Viability Assay in HEK293 cells - 8 hour (AID 1224887); also: top concentration of the series differs between compounds; nearly all actives have a fitted effect of over 50% in size
# Outline: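 HEK293 cells mixed with RealTime-Glo reagents (NanoLuc plus cell-permeant prosubstrate) at 600 cells/well, preincubated 5 h at 37 C/5% CO2, then given 23 nL compound in DMSO. Nonlytic luminescence from viable cells was read at 0, 8, 16, 24, 32 and 40 h.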
# [8] = A CellTox Green Cytotoxicity Assay to monitor cytotoxicity in HEK293 cells - 16 hour (AID 1224888); also: nearly all actives have a fitted effect of over 35% in size
# Outline: as §1
# [9] = qHTS RealTime-Glo MT Cell Viability Assay in HepG2 cells - 0 hour (AID 1224889); also: nearly all actives have a fitted effect of over 50% in size
# Outline: as §3
# [10] = A CellTox Green Cytotoxicity Assay to monitor cytotoxicity in HepG2 cells - 8 hour (AID 1224890); also: nearly all actives have a fitted effect of over 45% in size
# Outline: as §2
# [11] = qHTS assay to identify small molecule antagonists of the estrogen receptor alpha (ER-alpha) signaling pathway using the BG1 cell line in the presence of 0.1 nM 17-beta-estradiol - cell viability counter screen (AID 1259241); also: nearly all actives have a fitted effect of over 40% in size
# Outline: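 Cytotoxicity counter-screen: live-cell protease activity measured by fluorescence (30 min reagent step) in the same wells. Cells were VM7Luc4E2 with endogenous ER-alpha and ERE-driven luciferase, treated 22 hr at 37C alongside 0.1 nM 17beta-estradiol final.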
# [12] = qHTS assay to identify small molecule antagonists of the androgen receptor (AR) signaling pathway using the MDA cell line in the presence of 0.5 nM R1881 - cell viability counter screen (AID 1259242); also: nearly all actives have a fitted effect of over 45% in size
# Outline: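 MDA-kb2 cells (human breast carcinoma, stably carrying MMTV-luciferase reporter) were exposed to compounds with 0.5 nM R1881 (final) for 16 hr at 37C, 0% CO2; viability then read as live-cell protease fluorescence (CellTiter-Fluor, 30 min) in the same wells.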
# [13] = qHTS assay to identify small molecule HDAC inhibitors (AID 1259364); also: nearly all actives have a fitted effect of over 45% in size; also: potency is read from the fitted curve at half-maximal effect; as to activity change, negative = inhibition: top concentration of the series differs between compounds
# Outline: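 Wild-type HCT-116 cells were plated overnight, exposed to compounds for 2 h at 37 °C, then given HDAC-Glo class I/II luminogenic reagent for 30 min at room temperature before luminescence was read.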
# [14] = qHTS assay to identify small molecule HDAC inhibitors - cell viability counter screen (AID 1259365)
# Outline: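 CellTiter-Glo luminescence (30 min, room temperature) reported viability after a 2 h compound exposure at 37 C. Cells: wild-type HCT-116, 1,500 per well, seeded the night before.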
# [15] = qHTS assay to identify small molecule agonists of the sonic hedgehog signaling (Shh) pathway - cell viability counter screen (AID 1259366); also: nearly all actives have a fitted effect of over 50% in size
# Outline: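 Cytotoxicity counter screen: CellTiter-Fluor reagent added after 23 h compound exposure, then 1 h at 37C and fluorescence read. Cells were 3T3 Gli1-Luc, seeded 2,000 per well and dosed 4 h post-plating.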
# [16] = qHTS assay to identify small molecule agonists of the sonic hedgehog signaling (Shh) pathway (AID 1259368; calls by dose curve; also: series mostly up to about 92 µM; nearly all actives have a fitted effect of over 15% in size)
# Outline: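 NIH/3T3-derived 3T3Gli1-Luc cells carrying a stably integrated Gli1 response element–firefly luciferase reporter were plated, left 4 hr at 37 C, then given compounds in DMSO for 24 hr. Luminescence was read 30 min after adding luciferase reagent.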
# [17] = biological target: Estrogen receptor (Homo sapiens) (UniProt P03372); assay: qHTS assay to identify small molecule antagonists of the estrogen receptor alpha (ER-alpha) signaling pathway using the BG1 cell line in the presence of 0.1 nM 17-beta-estradiol (AID 1259244); also: nearly all actives have a fitted effect of over 50% in size
# Sequence of Estrogen receptor (Homo sapiens) (P03372 whole entry, looked up): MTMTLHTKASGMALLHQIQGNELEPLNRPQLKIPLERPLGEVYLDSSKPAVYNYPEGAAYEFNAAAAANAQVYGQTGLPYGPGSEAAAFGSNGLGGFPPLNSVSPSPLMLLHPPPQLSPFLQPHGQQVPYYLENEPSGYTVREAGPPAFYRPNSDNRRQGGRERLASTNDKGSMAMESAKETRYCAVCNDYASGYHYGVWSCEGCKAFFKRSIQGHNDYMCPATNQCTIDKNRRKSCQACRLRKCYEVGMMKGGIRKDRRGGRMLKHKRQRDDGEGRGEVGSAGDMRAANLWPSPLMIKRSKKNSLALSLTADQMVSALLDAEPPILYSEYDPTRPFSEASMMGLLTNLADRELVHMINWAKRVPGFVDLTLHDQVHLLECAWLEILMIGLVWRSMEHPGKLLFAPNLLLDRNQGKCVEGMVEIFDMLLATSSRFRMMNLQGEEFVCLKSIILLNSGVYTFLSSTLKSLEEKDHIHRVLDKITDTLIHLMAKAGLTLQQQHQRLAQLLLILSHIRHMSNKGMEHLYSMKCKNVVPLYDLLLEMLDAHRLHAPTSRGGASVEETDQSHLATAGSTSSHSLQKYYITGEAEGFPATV
# Outline: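 VM7Luc4E2 cells (endogenous full-length ER-alpha, stable 4xERE-luciferase) were grown 5 days in phenol red-free medium with charcoal-stripped FBS, then exposed 22 h at 37C to compounds plus 0.1 nM (final) 17beta-estradiol; ONE-Glo luminescence read-out.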
# [18] = biological target: Androgen receptor (Homo sapiens) (UniProt P10275); assay: qHTS assay to identify small molecule antagonists of the androgen receptor (AR) signaling pathway using the MDA cell line in the presence of 0.5 nM R1881 (AID 1259243); also: nearly all actives have a fitted effect of over 50% in size
# Sequence of Androgen receptor (Homo sapiens) (P10275 whole entry, looked up): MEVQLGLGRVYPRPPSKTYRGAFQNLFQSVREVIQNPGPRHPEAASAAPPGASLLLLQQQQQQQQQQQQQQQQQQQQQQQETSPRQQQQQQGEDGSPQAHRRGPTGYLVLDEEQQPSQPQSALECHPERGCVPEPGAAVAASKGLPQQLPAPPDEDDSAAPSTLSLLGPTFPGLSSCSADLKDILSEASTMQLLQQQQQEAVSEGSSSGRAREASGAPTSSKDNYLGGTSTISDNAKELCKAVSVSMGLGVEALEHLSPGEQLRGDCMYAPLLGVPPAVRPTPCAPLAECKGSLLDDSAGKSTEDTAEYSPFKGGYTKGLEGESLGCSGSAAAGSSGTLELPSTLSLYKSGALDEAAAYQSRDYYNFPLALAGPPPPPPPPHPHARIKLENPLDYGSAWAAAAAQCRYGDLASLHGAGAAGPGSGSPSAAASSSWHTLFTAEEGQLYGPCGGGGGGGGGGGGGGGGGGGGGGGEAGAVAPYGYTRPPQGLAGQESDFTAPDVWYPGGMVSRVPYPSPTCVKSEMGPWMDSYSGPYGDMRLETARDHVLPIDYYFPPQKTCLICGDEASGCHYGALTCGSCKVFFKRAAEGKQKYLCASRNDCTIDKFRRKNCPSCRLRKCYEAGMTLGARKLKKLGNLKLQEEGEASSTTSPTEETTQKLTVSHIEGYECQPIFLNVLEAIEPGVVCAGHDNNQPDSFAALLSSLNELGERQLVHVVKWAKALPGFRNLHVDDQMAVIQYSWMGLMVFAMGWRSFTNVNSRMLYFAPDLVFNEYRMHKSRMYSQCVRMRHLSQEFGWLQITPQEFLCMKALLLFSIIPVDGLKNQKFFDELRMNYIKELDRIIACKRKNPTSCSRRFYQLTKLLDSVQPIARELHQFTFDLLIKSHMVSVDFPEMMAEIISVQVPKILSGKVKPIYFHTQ
# Outline: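 MDA-kb2 human breast carcinoma cells carrying an MMTV-luciferase reporter (AR- and GR-responsive) were plated, rested 5 hr at 37C, dosed with compounds, then stimulated with 0.5 nM R1881 (final) for 16 hr; luminescence was read after ONE-Glo.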
# [19] = qHTS assay to identify small molecule antagonists of the sonic hedgehog signaling (Shh) pathway - cell viability counter screen (AID 1259367); also: nearly all actives have a fitted effect of over 55% in size; also: potency is read from the fitted curve at half-maximal effect
# Outline: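 After a 4 hr settling period, 3T3 Gli1-Luc cells were treated with DMSO-dissolved chemicals and conditioned medium, kept 24 hr at 37C in 5% CO2, and assayed for viability by CellTiter-Fluor fluorescence following 1 hr reagent incubation.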
# [20] = qHTS assay to identify small molecule phospholipidosis (PLD) inducers (AID 1259344; active = well fitted curve in the direction sought with a large enough effect; an effect the other way counts as inactive or inconclusive)
# Outline: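 HepG2 cells grown on collagen I take up LipidTOX Red while exposed to compound for 24 h; after fixation they are imaged at 20x and pit metrics are extracted.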
compound,measurement,setting,value
NC(Cc1ccc(F)cc1)C(=O)O (stereo not drawn),cytotoxicity increase,[1],12.7% [at 6.97 µM]
same,cytotoxicity,[2],-0.531% [at 6.97 µM]
same,cytotoxicity increase,[3],8.52% [at 6.97 µM]
same,cytotoxicity increase,[4],17.5% [at 6.97 µM]
same,"activity change, negative = cytotoxic",[5],2.23% [at 6.97 µM]
same,"activity change, negative = cytotoxicity",[6],-0.156% [at 6.97 µM]
same,"activity change, negative = cytotoxicity",[7],1.39% [at 6.97 µM]
same,activity change,[8],"17.7% [at 6.97 µM, stronger effect = higher value]"
same,"activity change, negative = cytotoxicity",[9],18.9% [at 6.97 µM]
same,cytotoxicity increase,[10],1.46% [at 6.97 µM]
same,"activity change, negative = cytotoxicity",[11],0.956% [at 8.39 µM]
same,"viability change, negative = cytotoxic",[12],3.8% [at 8.39 µM]
same,"activity change, negative = inhibition",[13],-2.41% [at 8.39 µM]
same,"activity change, negative = cytotoxicity",[14],4.97% [at 8.39 µM]
same,"viability change, negative = cytotoxic",[15],-12.8% [at 8.39 µM]
same,activity change,[16],"0.322% [at 8.39 µM, stronger effect = higher value]"
FC(F)(F)C(Cl)(Cl)Cl,Potency,[1],inactive
same,Potency,[2],inactive
same,Potency,[3],inactive
same,Potency,[4],inactive
same,outcome,[5],inactive
same,Potency,[6],inactive
same,Potency,[7],inactive
same,Potency,[8],inactive
same,Potency,[9],inactive
same,Potency,[10],inactive
same,Potency,[11],inactive
same,outcome,[12],inactive
same,Potency,[17],inactive
same,Potency,[13],inactive
same,outcome,[14],inactive
same,Potency,[15],inactive
same,Potency,[16],inactive
CCCS(=O)c1ccc2nc(NC(=O)OC)[nH]c2c1 (stereo not drawn),Potency,[1],inactive
same,Potency,[2],inactive
same,Potency,[3],16.9 µM (active)
same,Potency,[4],inactive
same,outcome,[5],inactive
same,Potency,[6],inactive
same,Potency,[7],inactive
same,Potency,[8],inactive
same,Potency,[9],inactive
same,Potency,[10],inactive
same,outcome,[12],inactive
same,Potency,[18],inactive
same,Potency,[13],5.96 µM (active)
same,outcome,[14],inactive
same,Potency,[15],inactive
same,Potency,[19],inactive
same,Potency,[16],inactive
NC/C=C/C(=O)O,Potency,[1],inactive
same,Potency,[2],inactive
same,Potency,[3],inactive
same,Potency,[4],inactive
same,outcome,[5],inactive
same,Potency,[6],inactive
same,Potency,[7],inactive
same,Potency,[8],inactive
same,Potency,[9],inactive
same,Potency,[10],inactive
same,Potency,[11],inactive
same,outcome,[12],inactive
same,outcome,[20],inactive
same,Potency,[13],inactive
same,outcome,[14],inactive
same,Potency,[15],inactive
same,Potency,[16],inactive
Cc1cn([C@@H]2O[C@H](CO)[C@@H](O)[C@@H]2F)c(=O)[nH]c1=O,Potency,[1],inactive
same,Potency,[2],inactive
same,Potency,[3],inactive
same,Potency,[4],inactive
same,outcome,[5],inactive
same,Potency,[6],inactive
same,Potency,[7],inactive
same,Potency,[8],inactive
same,Potency,[9],inactive
same,Potency,[10],inactive
same,Potency,[11],inactive
same,outcome,[12],inactive
same,Potency,[13],inactive
same,outcome,[14],inactive
same,Potency,[19],inactive
same,Potency,[16],inactive
CCCCCCCCCC#N,Potency,[1],inactive
same,Potency,[2],inactive
same,Potency,[3],inactive
same,Potency,[4],inactive
same,outcome,[5],inactive
same,Potency,[6],inactive
same,Potency,[7],inactive
same,Potency,[8],inactive
same,Potency,[9],inactive
same,Potency,[10],inactive
same,Potency,[11],inactive
same,outcome,[12],inactive
same,Potency,[13],inactive
same,outcome,[14],inactive
same,Potency,[19],60.8 µM (active)
CN1C(=O)CC(c2ccccc2)C1=O (stereo not drawn),Potency,[1],inactive
same,Potency,[2],inactive
same,Potency,[3],inactive
same,Potency,[4],inactive
same,outcome,[5],inactive
same,Potency,[6],inactive
same,Potency,[7],inactive
same,Potency,[8],inactive
same,Potency,[9],inactive
same,Potency,[10],inactive
same,Potency,[11],inactive
same,outcome,[12],inactive
same,outcome,[20],inactive
same,Potency,[13],inactive
same,outcome,[14],inactive
same,Potency,[15],inactive
same,Potency,[19],inactive
same,Potency,[16],inactive
C=O,Potency,[1],inactive
same,Potency,[2],inactive
same,Potency,[3],inactive
same,Potency,[4],inactive
same,outcome,[5],inactive
same,Potency,[6],inactive
same,Potency,[7],inactive
same,Potency,[8],inactive
same,Potency,[9],inactive
same,Potency,[10],inactive
same,Potency,[11],inactive
same,outcome,[12],inactive
same,outcome,[20],inactive
same,Potency,[13],inactive
same,outcome,[14],inactive
same,Potency,[15],inactive
same,Potency,[19],inactive
same,Potency,[16],inactive
ClC(Cl)Cl,Potency,[1],inactive
same,Potency,[2],inactive
same,Potency,[3],inactive
same,Potency,[4],inactive
same,outcome,[5],inactive
same,Potency,[6],inactive
same,Potency,[7],inactive
same,Potency,[8],inactive
same,Potency,[9],inactive
same,Potency,[10],inactive
same,Potency,[11],inactive
same,outcome,[12],inactive
same,outcome,[20],inactive
same,Potency,[13],inactive
same,outcome,[14],inactive
same,Potency,[19],42.9 µM (active)
same,Potency,[16],inactive
CCc1nnc(NS(=O)(=O)c2ccc(N)cc2)s1,Potency,[1],inactive
same,Potency,[2],inactive
same,Potency,[3],inactive
same,Potency,[4],inactive
same,outcome,[5],inactive
same,Potency,[6],inactive
same,Potency,[7],inactive
same,Potency,[8],inactive
same,Potency,[9],inactive
same,Potency,[10],inactive
same,Potency,[11],inactive
same,outcome,[12],inactive
same,outcome,[20],inactive
same,Potency,[13],inactive
same,outcome,[14],inactive
same,Potency,[15],inactive
same,Potency,[19],inactive
CCCCCCCCOC(=O)CCCCCCCCC(=O)OCCCCCCCC,Potency,[1],inactive
same,Potency,[2],inactive
same,Potency,[3],inactive
same,Potency,[4],inactive
same,outcome,[5],inactive
same,Potency,[6],inactive
same,Potency,[7],inactive
same,Potency,[8],inactive
same,Potency,[9],inactive
same,Potency,[10],inactive
same,Potency,[11],inactive
same,outcome,[12],inactive
same,Potency,[17],inactive
same,Potency,[13],inactive
same,outcome,[14],inactive
same,Potency,[15],inactive
same,Potency,[19],inactive
same,Potency,[16],inactive
COC(=O)C(C)O (stereo not drawn),Potency,[1],inactive
same,Potency,[2],inactive
same,Potency,[3],inactive
same,Potency,[4],inactive
same,outcome,[5],inactive
same,Potency,[6],inactive
same,Potency,[7],inactive
same,Potency,[8],inactive
same,Potency,[9],inactive
same,Potency,[10],inactive
same,outcome,[12],inactive
same,Potency,[18],inactive
same,Potency,[17],inactive
same,Potency,[13],inactive
same,outcome,[14],inactive
same,Potency,[15],inactive
same,Potency,[19],inactive
CCOC(=O)C(Br)c1ccccc1 (stereo not drawn),Potency,[1],inactive
same,Potency,[2],inactive
same,Potency,[3],inactive
same,Potency,[4],inactive
same,outcome,[5],inactive
same,Potency,[6],inactive
same,Potency,[7],inactive
same,Potency,[8],inactive
same,Potency,[9],inactive
same,Potency,[10],inactive
same,Potency,[11],inactive
same,outcome,[12],inactive
same,Potency,[17],inactive
same,Potency,[13],inactive
same,outcome,[14],inactive
same,Potency,[15],inactive
same,Potency,[19],inactive
same,Potency,[16],inactive
COc1nc(C)nc(NC(=O)NS(=O)(=O)c2ccccc2OCCCl)n1,Potency,[1],inactive
same,Potency,[2],inactive
same,Potency,[3],inactive
same,Potency,[4],inactive
same,outcome,[5],inactive
same,Potency,[6],inactive
same,Potency,[7],inactive
same,Potency,[8],inactive
same,Potency,[9],inactive
same,Potency,[10],inactive
same,Potency,[11],inactive
same,outcome,[12],inactive
same,Potency,[17],inactive
same,Potency,[13],inactive
same,outcome,[14],inactive
same,Potency,[15],inactive
same,Potency,[16],inactive
